Experiment [1] can be described thus: NCI Yeast Anticancer Drug Screen. Data for the rad50 strain (AID 155).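 Note: 0% = growth of vehicle-only cultures of the same strain.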 The settings on record: S. cerevisiae rad50 strain growth inhibition, hits give high values. In outline: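 Compounds were tested on a yeast strain with an engineered DNA damage repair alteration; the reported value is growth inhibition normalised to vehicle treatment.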
Experiment [2] in a line: NCI Yeast Anticancer Drug Screen. Data for the mec2-1 strain (AID 157). The settings on record: S. cerevisiae mec2-1 strain, hits give high values. In outline:
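mec2-1 yeast strain, carrying an alteration in DNA damage repair or cell cycle control, was exposed to compounds; growth inhibition was measured relative to vehicle-treated controls.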

Experiment [3] can be described thus: NCI Yeast Anticancer Drug Screen. Data for the sgs1 mgt1 strain (AID 161).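 Note: 0% = growth of cultures given vehicle only.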 The note with it: S. cerevisiae sgs1 mgt1 strain, hits give high values. The procedure, abridged:
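This yeast growth screen uses a strain with defined DNA-repair lesions; compound-treated growth is compared with vehicle-treated growth.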

Experiment [4] is described as follows: NCI Yeast Anticancer Drug Screen. Data for the cln2 rad14 strain (AID 165).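 Note: 0% = growth equal to vehicle treated cultures.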 The settings on record: S. cerevisiae cln2 rad14 strain, hits give high values. The procedure, abridged:
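Yeast carrying cln2 and rad14 alterations (cell cycle control and DNA damage repair) were exposed to compounds. Growth inhibition was measured against vehicle-treated controls.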

Experiment [5] can be described thus: NCI Yeast Anticancer Drug Screen. Data for the bub3 strain (AID 167). The settings on record: S. cerevisiae bub3 mutant strain, hits give high values. The procedure, abridged:
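Growth of a checkpoint-deficient yeast mutant is measured after compound exposure. Values represent inhibition relative to vehicle.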

A short description of experiment [6]: NCI Yeast Anticancer Drug Screen. Data for the mlh1 rad18 strain (AID 175). The note with it: S. cerevisiae mlh1 rad18 strain growth inhibition, hits give high values. In outline: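 Growth inhibition of the yeast strain was measured after compound exposure and expressed relative to vehicle-treated controls. The strain carries defined defects in DNA damage repair.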

Where [7] appears, read: at 5.0 µM (retest, dose inferred, filed as 0.5).
[8] abbreviates: at 50.0 µM (retest, dose inferred, filed as 5.0).

Structures are written as SMILES. About 79,000 compounds went through this panel and 15% of them were active in at least one assay; those are over-represented in the sample as a whole. Unmarked numbers belong to inactive results. Active and inactive are the calls of the source. Cut-off read from the data, not from the text of the source: active = growth inhibition above about 70%; inactive = the rest.

`CCC(C)N1CN(c2ccccc2)C2(CCN(CCCC3(c4ccc(F)cc4)OCCO3)CC2)C1=O` (stereo not given): the growth inhibition in experiment [1] (setting [7]) was -9%; in experiment [1] (setting [8]), 93% (active); in experiment [1] (at 50.0 µM) it was -0.8%; in experiment [2] (setting [7]) it was -7%; in experiment [2] (setting [8]) it was 98% (active); in experiment [2] (at 50.0 µM), 5.3%. Moreover, the growth inhibition in experiment [3] (setting [7]) is -6%; in experiment [3] (setting [8]), 95% (active); in experiment [3] (at 50.0 µM), 34%; in experiment [4] (setting [7]), -7%; in experiment [4] (setting [8]), 92% (active); in experiment [4] (at 50.0 µM) it was 74.5% (active). Moreover, the growth inhibition is -2% in experiment [5] (setting [7]); 94% (active) in experiment [5] (setting [8]); 7.55% in experiment [5] (at 50.0 µM); -3% in experiment [6] (setting [7]); 96% (active) in experiment [6] (setting [8]); 31% in experiment [6] (at 50.0 µM).

`CC(=O)OC1CCC2(C)C(CCC3C4=CCC(C5=CC(=O)OC5)C4(C)CCC32)C1` (stereo not given): the growth inhibition in experiment [1] (setting [7]) is 3%; in experiment [1] (setting [8]) it was -33%; in experiment [1] (at 50.0 µM), 82.8% (active); in experiment [2] (setting [7]), -1%; in experiment [2] (setting [8]), 14%; in experiment [2] (at 50.0 µM), 81.8% (active). For the same compound, the growth inhibition in experiment [3] (setting [7]) was 5%; in experiment [3] (setting [8]), 55%; in experiment [3] (at 50.0 µM), 91.3% (active); in experiment [4] (setting [7]), 12%; in experiment [4] (setting [8]) it was 11%; in experiment [4] (at 50.0 µM), 65.3%. Further, the growth inhibition was 0% in experiment [5] (setting [7]); 4% in experiment [5] (setting [8]); 67.5% in experiment [5] (at 50.0 µM); 3% in experiment [6] (setting [7]); -8% in experiment [6] (setting [8]); 77.8% (active) in experiment [6] (at 50.0 µM).

Consider `CC(C)[O-].CC(C)[O-].[O-]c1cccc2cccnc12.[O-]c1cccc2cccnc12.[Ti+4]`, for which the growth inhibition in experiment [1] (setting [7]) is 6%; in experiment [1] (setting [8]), 6%; in experiment [1] (at 50.0 µM), 55.5%; in experiment [2] (setting [7]), 11%; in experiment [2] (setting [8]) it was 11%; in experiment [2] (at 50.0 µM) it was 70.8% (active). Moreover, the growth inhibition was 4% in experiment [3] (setting [7]); 4% in experiment [3] (setting [8]); 37.6% in experiment [3] (at 50.0 µM); 6% in experiment [4] (setting [7]); 6% in experiment [4] (setting [8]); 51.8% in experiment [4] (at 50.0 µM). Moreover, the growth inhibition in experiment [5] (setting [7]) was -3%; in experiment [5] (setting [8]), -3%; in experiment [5] (at 50.0 µM) it was 64.8%; in experiment [6] (setting [7]), -24%; in experiment [6] (setting [8]) it was -24%; in experiment [6] (at 50.0 µM) it was 58.9%.

Regarding `CCc1cc2c(cc1O)C(C)(C)CCC2(C)C`, the growth inhibition in experiment [1] (setting [7]) is -1%; in experiment [1] (setting [8]) it was 7%; in experiment [1] (at 50.0 µM) it was 98% (active); in experiment [2] (setting [7]), -2%; in experiment [2] (setting [8]), -7%; in experiment [2] (at 50.0 µM), 97.8% (active). For the same compound, the growth inhibition was -3% in experiment [3] (setting [7]); 7% in experiment [3] (setting [8]); 52.5% in experiment [3] (at 50.0 µM); 5% in experiment [4] (setting [7]); 10% in experiment [4] (setting [8]); 98% (active) in experiment [4] (at 50.0 µM). In addition, the growth inhibition in experiment [5] (setting [7]) was 3%; in experiment [5] (setting [8]), 18%; in experiment [5] (at 50.0 µM), 43%; in experiment [6] (setting [7]) it was 0%; in experiment [6] (setting [8]), 4%; in experiment [6] (at 50.0 µM) it was 98% (active).

Turning to `N#Cc1ccc(N=Cc2c([O-])ccc3ccccc23)cc1.[C-]#[O+].[C-]#[O+].[Ir]`, the growth inhibition in experiment [1] (setting [7]) is 8%; in experiment [1] (setting [8]), 8%; in experiment [1] (at 50.0 µM), 82.6% (active); in experiment [2] (setting [7]), 1%; in experiment [2] (setting [8]) it was 1%; in experiment [2] (at 50.0 µM), 59.5%. Also, the growth inhibition in experiment [3] (setting [7]) is 2%; in experiment [3] (setting [8]) it was 2%; in experiment [3] (at 50.0 µM) it was 61.8%; in experiment [4] (setting [7]) it was 0%; in experiment [4] (setting [8]), 0%; in experiment [4] (at 50.0 µM), 50.2%. Besides, the growth inhibition was 1% in experiment [5] (setting [7]); 1% in experiment [5] (setting [8]); 74.7% (active) in experiment [5] (at 50.0 µM); 13% in experiment [6] (setting [7]); 13% in experiment [6] (setting [8]); 75.8% (active) in experiment [6] (at 50.0 µM).

For the compound `C=CCCCCCCCCC(=O)O` (tested in a mixture with another compound), the growth inhibition in experiment [1] (setting [7]) is -3%; in experiment [1] (setting [8]), 12%; in experiment [1] (at 50.0 µM), 23.1%; in experiment [2] (setting [7]), -3%; in experiment [2] (setting [8]) it was 8%; in experiment [2] (at 50.0 µM) it was 63.3%. For the same compound, the growth inhibition was -9% in experiment [3] (setting [7]); 27% in experiment [3] (setting [8]); 53% in experiment [3] (at 50.0 µM); 6% in experiment [4] (setting [7]); 72% (active) in experiment [4] (setting [8]); 96.8% (active) in experiment [4] (at 50.0 µM). The growth inhibition is -7% in experiment [5] (setting [7]); 7% in experiment [5] (setting [8]); 40.4% in experiment [5] (at 50.0 µM); -7% in experiment [6] (setting [7]); 48% in experiment [6] (setting [8]); 83% (active) in experiment [6] (at 50.0 µM).

As for `Cc1cc(O)c2c(c1)C(=O)C13C(=C2O)C(=O)C2C(O)C1C1C(O)C3C(=O)C3=C(O)c4c(O)cc(C)cc4C(=O)C321` (stereo not given), the growth inhibition was 18% in experiment [1] (setting [7]); 44% in experiment [1] (setting [8]); 69.7% in experiment [1] (at 50.0 µM); 57% in experiment [2] (setting [7]); 46% in experiment [2] (setting [8]); 76.2% (active) in experiment [2] (at 50.0 µM). The growth inhibition in experiment [3] (setting [7]) was 40%; in experiment [3] (setting [8]), 48%; in experiment [3] (at 50.0 µM), 79.5% (active); in experiment [4] (setting [7]), 64%; in experiment [4] (setting [8]), 47%; in experiment [4] (at 50.0 µM) it was 60.1%. Besides, the growth inhibition was 88% (active) in experiment [5] (setting [7]); 70% (active) in experiment [5] (setting [8]); 80.2% (active) in experiment [5] (at 50.0 µM); 34% in experiment [6] (setting [7]); 42% in experiment [6] (setting [8]); 69% in experiment [6] (at 50.0 µM).

As to `COc1cc(/C=C/c2ccc(OC)c(OC)c2)cc(OC)c1`, the growth inhibition in experiment [1] (setting [7]) was -6%; in experiment [1] (setting [8]), 10%; in experiment [1] (at 50.0 µM), 26.1%; in experiment [2] (setting [7]) it was -2%; in experiment [2] (setting [8]), 26%; in experiment [2] (at 50.0 µM) it was 15.1%. Further, the growth inhibition was -3% in experiment [3] (setting [7]); 68% in experiment [3] (setting [8]); 79% (active) in experiment [3] (at 50.0 µM); -4% in experiment [4] (setting [7]); 16% in experiment [4] (setting [8]); 47.6% in experiment [4] (at 50.0 µM). Besides, the growth inhibition in experiment [5] (setting [7]) was 1%; in experiment [5] (setting [8]), 69%; in experiment [5] (at 50.0 µM) it was 66.9%; in experiment [6] (setting [7]), -3%; in experiment [6] (setting [8]), 12%; in experiment [6] (at 50.0 µM), 59.5%.

With `CSc1ccc2c(c1)c(CCN)c(C)n2Cc1ccccc1Cl`, the growth inhibition is 3% in experiment [1] (setting [7]); 100% (active) in experiment [1] (setting [8]); 99.5% (active) in experiment [1] (at 50.0 µM); 0% in experiment [2] (setting [7]); 100% (active) in experiment [2] (setting [8]); 99.5% (active) in experiment [2] (at 50.0 µM). The growth inhibition in experiment [3] (setting [7]) is 12%; in experiment [3] (setting [8]), 99% (active); in experiment [3] (at 50.0 µM), 99.3% (active); in experiment [4] (setting [7]) it was -31%; in experiment [4] (setting [8]) it was 98% (active); in experiment [4] (at 50.0 µM), 98.5% (active). For the same compound, the growth inhibition is -7% in experiment [5] (setting [7]); 99% (active) in experiment [5] (setting [8]); 99.5% (active) in experiment [5] (at 50.0 µM); 13% in experiment [6] (setting [7]); 99% (active) in experiment [6] (setting [8]); 99.4% (active) in experiment [6] (at 50.0 µM).

On to `Cn1c2cccc(=O)c-2nc2ccccc21`, for which the growth inhibition in experiment [1] (setting [7]) is -14%; in experiment [1] (setting [8]) it was 85% (active); in experiment [1] (at 50.0 µM), 82.5% (active); in experiment [2] (setting [7]) it was 6%; in experiment [2] (setting [8]) it was 62%; in experiment [2] (at 50.0 µM) it was 52.2%. Further, the growth inhibition in experiment [3] (setting [7]) is 1%; in experiment [3] (setting [8]), 49%; in experiment [3] (at 50.0 µM) it was 21.3%; in experiment [4] (setting [7]) it was -22%; in experiment [4] (setting [8]), 34%; in experiment [4] (at 50.0 µM) it was -2.9%. The growth inhibition in experiment [5] (setting [7]) was -12%; in experiment [5] (setting [8]), 56%; in experiment [5] (at 50.0 µM), 41.9%; in experiment [6] (setting [7]) it was 9%; in experiment [6] (setting [8]), 77% (active); in experiment [6] (at 50.0 µM), 60%.

These data come from PubChem BioAssay (NCI).
